tim23-1 inh: inhibits growth of tim23-1 mutant yeast; 330,000 tested, 1.3% active; S. cerevisiae tim23-1 growth, BacTiter-Glo luminescence, 24 h; AID 463212; inhibition, % at 20 µM;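 active = growth inhibition of the mutant yeast at or above 50%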;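 note: temperature-sensitive mutant grown at 25 °C; plate controls were DMSO-treated mutant yeast for no effect and medium wells lacking yeast for full effect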
tim10-1 inh: tim10-1 yeast growth inhibition. 330,000 tested, 2.2% active. S. cerevisiae tim10-1 ts strain growth, BacTiter-Glo, 24 h. inhibition, % at 20 µM. AID 463190;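 active = inhibition of at least 40%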;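 note: mutant grown at 25 °C; 0% = DMSO wells with yeast and 100% = wells holding no yeast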
TIM10 inh: inhibits growth of TIM10 yeast strain; S. cerevisiae TIM10 strain growth, BacTiter-Glo luminescence, 24 h; AID 463195; inhibition, % at 10 µM; 330,000 tested, 1.4% active;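 active = inhibition of 40% or more at the single tested concentration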;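 note: wild-type TIM10 isogenic control strain grown at permissive 25 °C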
PfHsp90 yeast 2: inhibits growth of yeast expressing Plasmodium falciparum Hsp90 | S. cerevisiae expressing PfHsp90, BacTiter-Glo ATP, 48 h; yeast lacking PDR1 and PDR3 efflux regulators | inhibition, % at 9.4 µM | 310,000 tested, 0.32% active | AID 504621;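 active = every replicate shows inhibition above about 80%, whatever the replicate mean, limit read from the data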;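 note: 0% = DMSO neutral controls and 100% = 20 µM radicicol positive controls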
V-ATPase pHluor: alters yeast V-ATPase proton transport; S. cerevisiae, pHLuorin cytosolic pH fluorescence; response, % at 10 µM; 350,000 tested, 0.37% active; AID 504577; in the data active = response mostly above about 7.3%, no sharp cut-off; inactive = mostly below about 5.4%; note: actives read high
tim23-1 conf: confirmation of tim23-1 mutant yeast growth inhibitors. S. cerevisiae tim23-1 growth, BacTiter-Glo luminescence, 24 h. shares compounds with tim23-1 inh. AID 463218. 4,400 tested, 83% active. inhibition, % at 20 µM;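 active = inhibition above about 39% in either of two replicate wells at 20 µM, limit read from the data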;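 note: temperature-sensitive tim23-1 mutant grown at 25 °C; 0% = DMSO wells with yeast and 100% = medium wells without yeast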
V-ATPase pH SP: regulators of yeast V-ATPase proton transport; shares compounds with V-ATPase pHluor; S. cerevisiae pHLuorin cytosolic pH; response, % at 10 µM; 980 tested, 2% active; AID 602197; in the data active = response above about 24%;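 note: plate controls were vehicle wells for no effect and positive control wells for full effect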
* = called active by the depositor; / = not tested or not shown. In the library only some 3.7% were active in any assay of this set; here they are far more common.

SMILES	tim23-1 inh	tim10-1 inh	TIM10 inh	PfHsp90 yeast 2	V-ATPase pHluor	V-ATPase pH SP	others
Cc1cnnc2c1-c1no[n+]([O-])c1CC2	21	2	-20	/	14*	0
CCOC(=O)c1c(NC(=O)CSc2nc3ccc(C)cc3[nH]2)sc2c1CC(C)(C)NC2(C)C	24	23	1	7	0	/
Cc1cc(CNCCN(C)C)c(C)n1-c1cc(S(=O)(=O)N2CCOCC2)ccc1N1CCCC1	/	/	/	/	1	/
O=C(Nc1ccccc1)OCc1cnc(Cl)s1	15	7	-1	-20	7.0*	2
CCOC(=O)CCC(=O)Nc1ccccc1C(N)=O	10	7	2	/	7.7*	-8
CCn1c(SCC(=O)Nc2nc3ccccc3s2)nnc1-c1ccc(Br)cc1	11	14	11	-8	15*	1
COc1cccc(/C=c2\s/c(=C/C(=O)c3ccc(C)cc3)[nH]c2=O)c1OC	9	0	4	8	8.0*	-54
O=C(/C=C1\C(=O)Nc2ccccc21)/C=C1\C(=O)Nc2ccccc21	/	/	/	-19	-2	/
COc1ccc(-c2ccc(CN3C(C(C)C)C(=O)N(Cc4cn(Cc5ccco5)nn4)CCS3(=O)=O)cc2)cn1 (stereo not given)	/	/	/	/	0	/
COCCn1c(SCC(=O)NNC(=O)c2ccccc2)nc2ccccc21	-9	-1	-20	/	12*	-1
CC(=O)Nc1ccc2nc(-c3ccc(Br)o3)[nH]c2c1	0	-26	5	9	0	/
Cc1ccc(Nc2nc(-c3sc(N)nc3C)cs2)cc1	65*	33	33	-5	14*	/	tim23-1 conf=63*
CN(C)/C=C(\C(=O)c1ccccc1)c1nnnn1-c1ccc(F)cc1	-21	-11	-9	-10	21*	6
COc1ccc(S(=O)(=O)N2CCCC2CNC(=O)C(=O)NCc2ccco2)cc1 (stereo not given)	12	24	7	23	1	/
C/C(=N\NC(N)=O)c1ccccc1Cl	-7	-6	-4	-2	-3	/
CCn1cc(CN2CCCC(CO)(Cc3cccc(Cl)c3)C2)cn1 (stereo not given)	-48	-3	-3	42	13*	1
CCc1ccc(-c2cc(C(=O)N/N=C/c3ccccn3)[nH]n2)cc1	-6	-26	8	48	0	/
COc1cccc(CNC(=O)CCC2CCCN(C(=O)c3ccc(C)nc3)C2)c1 (stereo not given)	13	9	-21	/	9.9*	4
CSc1ccc(S(=O)(=O)NC2CCCCCC2)cc1	53*	10	22	71	1	/	tim23-1 conf=48*
O=c1[nH]c2cc(Cl)c(Br)cc2o1	/	/	/	-12	-4	/
CCCCN(CC)CCCNC(=O)c1ccc2c(c1)N(CC)C(=O)c1ccccc1S2(=O)=O	15	6	4	10	3	/
O=C(COC(=O)c1c(Cl)cccc1Cl)NCC1CCCO1 (stereo not given)	-6	-3	-5	-15	12*	0
CC1CN(C(=O)c2ccc(C(=O)c3ccccc3)cc2)CC(C)O1 (stereo not given)	3	10	12	27	11*	-2
CCC1S/C(=N/N=C/c2ccco2)N(Cc2ccccc2)C1=O (stereo not given)	19	-2	-16	/	60*	2
Cc1ccc(CNC2=NCCCCC2)n1C	5	2	-3	/	11*	0
SMILES	tim23-1 inh	tim10-1 inh	TIM10 inh	PfHsp90 yeast 2	V-ATPase pHluor	V-ATPase pH SP	others
CC(=O)c1nnn(-c2cccc(C#N)c2)c1C	8	-15	3	13	13*	-1
Cc1ccccc1N1CCN(C2=NC(=O)/C(=C/c3cn[nH]c3-c3ccccc3)S2)CC1	-10	17	-25	4	8.3*	-3
Cc1cc(C)c(OCC(=O)Nc2nc3ccccc3[nH]2)c(C)c1	13	-5	13	6	9.7*	-4
O=C(Nc1ccc(N2CCN(C(=O)c3ccc(Cl)cc3)CC2)cc1)c1ccc(Br)o1	12	34	0	17	-3	/
OCCCn1c(-c2ccccc2)csc1=Nc1ccccc1	42	3	-6	3	8.0*	2
O=C1C(=O)N(c2ccccn2)C(c2cccc(F)c2)/C1=C(/O)c1ccccc1 (stereo not given)	29	14	-13	-16	5	/
Cc1[nH][nH]c(=O)c1C(c1ccc(-c2cccc(Cl)c2)o1)c1c(C)[nH][nH]c1=O	78*	3	-19	11	3	/	tim23-1 conf=62*
CCOC(=O)C1=NN(c2ccccc2)C2=NC(C)=C(C(=O)OC)C(c3cccs3)N12 (stereo not given)	32	38	24	0	-1	/
N#CCCCSc1nnc(CSc2nc3ccccc3s2)n1-c1ccccc1	17	29	20	3	2	/
Cn1c(SC/C=C/c2ccccc2)nnc1-c1cccs1	57*	6	-4	3	0	/	tim23-1 conf=45*
COc1cc(C(c2c(C)[nH][nH]c2=O)c2c(C)[nH][nH]c2=O)ccc1OC(=O)c1cccc([N+](=O)[O-])c1	4	5	17	7	5	/
CN(C(=O)COC(=O)c1cnc(Cl)c(Cl)c1)C1CCS(=O)(=O)C1 (stereo not given)	-4	-9	-7	-24	5	/
C=C(C)COc1ccc(-c2[nH]ncc2-c2ccccc2OC)c(O)c1	25	39	11	-44	3	/
Cc1c(N=Cc2c(O)n(C3CCCCC3)c(=O)[nH]c2=O)c(=O)n(-c2ccccc2)n1C	3	4	12	12	19*	-31
Cc1[nH]n(-c2ccccc2)c(=O)c1C(c1ccc(C(=O)O)cc1)c1c(C)[nH]n(-c2ccccc2)c1=O	24	8	14	-11	2	/
O=C(N/N=C/C(Br)=C/c1ccccc1)c1ccncc1	28	25	13	9	2	/
Cc1c(C(=O)/C=C/c2ccccc2F)c2cc(O)ccc2n1C	/	/	/	/	-1	/
O=C(Nc1ccc2[nH]c(=O)[nH]c2c1)c1cccc([N+](=O)[O-])c1	4	-12	-13	21	8.9*	-1
CS(=O)(=O)Cc1ccc(C(=O)NNC(=O)c2cc(-c3ccccc3)n[nH]2)cc1	3	-10	-4	/	1	/
Cc1ccc(S(=O)(=O)NCc2ccccc2C)cc1	25	6	-11	-4	-2	/
NC(=O)c1nsc(C(=O)N(c2ccccc2)C(C(=O)NCc2ccc(F)cc2)c2ccc(O)cc2)c1N (stereo not given)	14	14	-6	-21	4	/
CC(C)(C)C(=O)Nc1ccccc1C(=O)NCCC(=O)Nc1ccccc1	-1	-19	-1	6	11*	-1
COc1ccc(OCCCCc2c(C)n[nH]c2C)cc1	9	5	13	-5	4	/
Cc1c(C(=O)N2CCC[C@H]2C(N)=O)oc2c(F)cccc12	-9	7	-3	-13	-2	/
